Assay outcomes as filed in PubChem BioAssay.
p53ts 39C tox: qHTS Screen for Compounds that Selectively Target Cancer Cells with p53 Mutations: Cytotoxicity of p53ts Cells at the Nonpermissive Temperature | 130,000 tested, 1.5% active | H1299-p53A138V viability at 39C, ATP luminescence, 24 h | Potency, µM (top dose mostly 46.1 µM), inactives show at the top dose activity change, negative = cell killing, usual class: cytotoxic | AID 902, 2007; further: on the % scale 0 is the no-effect control and ±100 the full control effect; nearly all actives have a fitted effect of over 55% in size
p53ts 32C kill: qHTS Screen for Compounds that Selectively Target Cancer Cells with p53 Mutations: Cytotoxicity of p53ts Cells at the Permissive Temperature; H1299-p53A138V at 32C, ATP luminescence viability, 24 h; Potency, µM (titrated, usually from 46.1 µM), without a hit: at the highest dose activity change, negative = cytotoxicity, usual class: cytotoxic; 130,000 tested, 0.93% active; AID 924, 2007;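 further: 0% = DMSO and -100% = full killing by reference compound; nearly all actives have a fitted effect of over 55% in size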
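Viability by ATPlite luminescence after 24 h compound treatment (up to 46 uM) at the permissive 32C. Cells are H1299 carrying p53 A138V. Scale runs from DMSO basal to 100 uM tamoxifen as full kill; AC50 from Hill fits.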
Peg3 imprint: qHTS Assay for Compounds that Induce Erasure of Genomic Imprints. mouse ES Peg3-LacZ reporter, beta-gal luminescence, 40 h. Potency, µM (series often up to 60.7 µM), inactives show top-dose activity change, positive = activation, hits mostly activators. 110,000 tested, 0.02% active
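Imprint erasure is scored as LacZ activity from the silenced maternal Peg3 allele in feeder-free female ES cells cultured 40 h with LIF. Luminescence is normalized to in-plate negative controls and fitted to the Hill equation.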
An asterisk follows results filed as active; ! = not active in a repeat; [ ] = dose if it differs, or a comment. In the library only some 1.8% were active in any assay of this set; here they are far more common. The call rests on the fitted dose curve; in most records, active means well fitted curve in the direction sought with a large enough effect; inconclusive means small, poorly fitted or top-dose-only effect, or another doubt; inactive means no such curve, though single readings can be large; an effect the other way counts as inactive or inconclusive. Potency means the concentration at half of the fitted maximal effect.

`CCS(=O)(=O)c1ncc(Cl)c(C(=O)N(Cc2ccccc2)Cc2ccco2)n1` gave p53ts 39C tox 4µM*, p53ts 32C kill 18µM* and Peg3 imprint -48%[10.9 µM].
Screening CC(=O)c1cccc(NC(=O)c2nc(-c3ccccc3)n(-c3ccccc3C)n2)c1 returned p53ts 39C tox -5%, p53ts 32C kill -14% and Peg3 imprint 9%[10.9 µM].
Screening COc1ccccc1N1CCN(c2cc(C)nc3nc(-c4ccc(Cl)cc4)nn23)CC1 returned p53ts 39C tox -20%, p53ts 32C kill 0% and Peg3 imprint -11%[10.9 µM].
CCCCNC(=O)c1cnn2c(C)c(Cc3c(C)cc(C)cc3C)c(C)nc12 was read as p53ts 39C tox 16µM*, p53ts 32C kill inconclusive and Peg3 imprint -25%[10.9 µM].
`CC1=C(C(=O)Nc2ccccc2)C(c2cc(Br)ccc2F)n2ncc(C(=O)Nc3ccccc3)c2N1` (stereo not drawn) gave p53ts 39C tox -11%, p53ts 32C kill 9% and Peg3 imprint 9%[10.9 µM].
Screening Oc1c(C(Nc2ccccn2)c2ccccc2F)ccc2cccnc12 (stereo not drawn) returned p53ts 39C tox 10µM*, p53ts 32C kill 4% and Peg3 imprint -13%[10.9 µM].
`COc1cccc(NC(=O)c2cc(CN3CCOCC3)on2)c1` gave p53ts 39C tox -3%, p53ts 32C kill -4% and Peg3 imprint -9%[10.9 µM].
Cc1ccc(Nc2ccccc2)cc1 was read as p53ts 39C tox 4% and p53ts 32C kill -13%.
O=C1c2ccccc2C(=O)C1c1ccc2ccccc2n1 was read as p53ts 39C tox 2.5µM*, p53ts 32C kill inconclusive and Peg3 imprint 9%.
`CN(C)CCCN1c2ccccc2Sc2ccc(Cl)cc21` gave p53ts 39C tox 10µM*!, p53ts 32C kill inconclusive and Peg3 imprint -13%.
CCOc1ccc(CC(=O)NC2CC(=O)N(c3ccc4c(c3)OCCO4)C2)cc1 (stereo not drawn) was read as p53ts 39C tox -9%, p53ts 32C kill 1% and Peg3 imprint 18%[10.9 µM].
For COc1cc(NC(=O)CCc2c(C)nn(-c3ccc(N4CCCCC4)nn3)c2C)cc(OC)c1OC the results were p53ts 39C tox inconclusive, p53ts 32C kill inconclusive and Peg3 imprint -16%[10.9 µM].
For CCN(Cc1ccccc1)C(=O)CN(c1ccc(OC)cc1)S(=O)(=O)c1c(C)nn(C)c1C the results were p53ts 39C tox 6%, p53ts 32C kill 13% and Peg3 imprint 4%[10.9 µM].
For Cc1cccc(C(=O)Nc2cccc(C(=O)OCc3cc(=O)n4nc(C(C)C)sc4n3)c2)c1 the results were p53ts 39C tox -12%, p53ts 32C kill 1% and Peg3 imprint -6%[10.9 µM].
`Cc1oc(-c2ccc(Cl)cc2)nc1CN1CCCC(C(=O)NCCc2ccccc2)C1` (stereo not drawn) gave p53ts 39C tox inconclusive, p53ts 32C kill -13% and Peg3 imprint -12%[10.9 µM].
Screening CC(C)=CCC/C(C)=C/CO/N=C1/C[C@@H](O)[C@@H](O)[C@@H]2[C@@H]3C(=O)N(C[C@@H]4CCCO4)C(=O)[C@H]3CC[C@H]12 returned p53ts 39C tox 9%[9.22 µM] and p53ts 32C kill 11%[9.22 µM].
Cc1ccc(NC(=O)Cn2c(=O)n(CCC(=O)NCc3ccccc3Cl)c(=O)c3ccccc32)cc1 was read as p53ts 39C tox inconclusive, p53ts 32C kill -22% and Peg3 imprint 17%[10.9 µM].
For COc1ccc(-c2cn3c4c(sc3n2)CCCC4)cc1 the results were p53ts 39C tox 5µM*, p53ts 32C kill 6.3µM* and Peg3 imprint -54%.
For CN(C)C(=O)c1ccc(-c2cc(NCc3ccccc3)ncn2)cc1 the results were p53ts 39C tox -3%, p53ts 32C kill 1% and Peg3 imprint -1%.
CCOc1ccccc1CNC(=O)C1CCN(S(=O)(=O)c2cccc3nonc23)CC1 was read as p53ts 39C tox -9%, p53ts 32C kill 8% and Peg3 imprint -7%[10.9 µM].
Screening Cc1cccc(CC(=O)NCc2nc3cccnc3n2Cc2ccc(F)cc2)c1 returned p53ts 39C tox -7%, p53ts 32C kill -3% and Peg3 imprint 23%[10.9 µM].
`OC(Cc1ccccc1)(Cc1ccccc1)c1ccccc1` gave p53ts 39C tox -2%[9.22 µM], p53ts 32C kill -3%[9.22 µM] and Peg3 imprint 1%[10.9 µM].
For COc1ccc(OC)c(NC(=O)Cn2cc(C(=O)c3cccs3)c3ccccc32)c1 the results were p53ts 39C tox -27%, p53ts 32C kill 1% and Peg3 imprint -6%[10.9 µM].
Screening CC1CCN(c2ccc(-c3cccc(NS(=O)(=O)c4ccc(Cl)s4)c3)nn2)CC1 returned p53ts 39C tox 4µM*, p53ts 32C kill 6.3µM* and Peg3 imprint -8%[10.9 µM].
Screening CCOCCCN1C(=O)CN(C2CCCCCC2)C(=O)C1c1ccc(OC(C)C)c(OC)c1 (stereo not drawn) returned p53ts 39C tox inconclusive, p53ts 32C kill -5% and Peg3 imprint -3%[10.9 µM].
Cc1ccc(CSc2nc3cccnc3n2Cc2ccc(C(=O)NCc3ccco3)cc2)cc1 was read as p53ts 32C kill 5.6µM*.
For CCSc1nnc(NC(=O)c2cnccn2)s1 the results were p53ts 39C tox -4%, p53ts 32C kill -4% and Peg3 imprint -2%.
Screening CC1=NN(c2ccccc2)C(=O)/C1=C\c1cc(C)n(-c2ccccc2)c1C returned p53ts 39C tox 20%.
`CC(C)CS(=O)(=O)c1oc(-c2ccc(F)cc2)nc1S(=O)(=O)c1ccccc1` gave p53ts 39C tox 2.5µM*, p53ts 32C kill 10µM* and Peg3 imprint -42%[10.9 µM].
For CCN(CC)c1ccc(NC(=O)c2ccco2)cc1 the results were p53ts 39C tox 10µM*, p53ts 32C kill 10µM* and Peg3 imprint -36%.
For O=C(c1ccc2nc(N3CCOCC3)sc2c1)N1CCCC1 the results were p53ts 39C tox 5%, p53ts 32C kill -1% and Peg3 imprint -49%.
`COc1cc(OC)c(-c2cc(C(=O)NCc3ccc(F)cc3)c3c(-c4ccccc4)[nH]nc3n2)cc1OC` gave p53ts 39C tox inconclusive, p53ts 32C kill 8.9µM* and Peg3 imprint 12%[10.9 µM].
O=C(CCS(=O)(=O)c1nc(-c2ccc3c(c2)OCO3)cc(C(F)(F)F)n1)Nc1ccccc1F was read as p53ts 39C tox inconclusive, p53ts 32C kill inconclusive and Peg3 imprint 1%[10.9 µM].
`O=C(Nc1ccc(S(=O)(=O)N2CCCCC2c2cccnc2)cc1)c1ccc(F)cc1` (stereo not drawn) gave p53ts 39C tox inconclusive, p53ts 32C kill 5% and Peg3 imprint inconclusive.
For COc1ccc(F)cc1S(=O)(=O)Nc1cccc(-c2ccc(N3CCC(C)CC3)nn2)c1 the results were p53ts 39C tox 7.9µM*, p53ts 32C kill inconclusive and Peg3 imprint -8%[10.9 µM].
`CN1CCN(c2ncnc3ccc(-c4cccnc4)cc23)CC1` gave p53ts 39C tox -2%, p53ts 32C kill 1% and Peg3 imprint inconclusive.
For COC(=O)c1ccc2oc(=O)c(S(=O)(=O)c3ccc(C)cc3)cc2c1 the results were p53ts 39C tox inconclusive, p53ts 32C kill 3% and Peg3 imprint 6%[10.9 µM].
O=C(Nc1ccc([N+](=O)[O-])cc1Cl)c1cc(Cl)ccc1O was read as p53ts 39C tox 4µM*, p53ts 32C kill inconclusive and Peg3 imprint -96%.
Screening CC(C)CCOc1ccc(Cn2c(=O)oc3ccccc32)cc1 returned p53ts 39C tox -16%, p53ts 32C kill -2% and Peg3 imprint -14%[10.9 µM].
